The results in this text go back to PubChem BioAssay (NCI).

About 83,000 compounds went through this panel and 20% of them were active in at least one assay; those are over-represented in the sample as a whole.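 How to read the values: 0–100, growth inhibition (40 = 60% inhibited); 0, no net growth; -100 to 0, cell death (-40 = 40% of starting cells died; -100 = all dead).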 The source made the active and inactive calls.

The test system of the experiment is M14 melanoma. The experiment can be described thus: NCI-60 one-dose screen, 48 h (100 = growth as untreated, 0 = no growth, -100 = all killed). The conditions noted are these: 10 µM unless noted. As to the method: Growth inhibition of the M14 human tumor cell line is measured as a screen for anti-cancer activity. Cells are grown in 96 well plates and exposed to the test compound for 48 hours. Compounds are tested at a single concentration, which is 10^-5 M for most compounds. The reported endpoint is percent growth (GI% or GIPRCNT), where numbers from 0 - 100% represent growth inhibition, and numbers from -100% - 0 represent cell death. For example, a value of 40 represents 60% growth inhibition. A value of 0 means no net growth occurred over the course of the experiment. A value of -40 indicates 40% of cells at the beginning of the experiment died by the end of the experiment. A value of -100 means all cells are dead at the end of the experiment.
NCI-60 Human Tumor Cell Lines Screen was performed using the standard one-dose NCI protocol, which is described in more detail at https://dtp.cancer.gov/discovery_development/nci-60/default.htm.
Compounds with GIPRCNT values below 10 were considered active. Activity score was based on GIPRCNT using the following formula: […]
Score is 0 for GIPRCNT values of 100 or above, 50 for GIPRCNT values of 0, and 100 for GIPRCNT values of -100.
In the case of `Cn1cc(C(=O)c2nc(-c3c[nH]c4ccccc34)no2)c2cc(F)ccc21`, the growth is 33% (inactive).

With `CCOCCNC1=C(Cl)C(=O)c2ccccc2C1=O`, the growth is 110% (inactive).

Turning to `CSc1nc2ccccc2cc1/C=C1/C=C(c2ccccc2)NC1=O`, the growth is 66.8% (inactive).

On to `Cn1cc(-c2csc(-c3cn(C(=O)OC(C)(C)C)c4ccc(Br)cc34)n2)c2ccnc(Cl)c21`, for which the growth is 88.2% (inactive).

For the compound `CCCCCCCC[C@@H]1N[C@@H](C(=O)OC)Cc2c1[nH]c1ccccc21`, the growth was 102% (inactive).

Regarding `COc1c(B(O)O)cccc1-c1cc(C)c2c(ccc3[nH]ncc32)n1`, the growth was 131% (inactive).

In the case of `Cc1c(-c2ccc(O)cc2)n(Cc2ccc(OCCN3CCCCCC3)cc2)c2ccc(O)cc12`, the growth was 63.5% (inactive).

`CCN(CC)Cc1cc(C=C2C(=O)NC(=S)NC2=O)cc(OC)c1O`: the growth was 108% (inactive).

As to `COc1ccc2c(c1OC)CO[C@@H]2[C@H]1c2c(cc3c(c2OC)OCO3)CCN1S(=O)(=O)c1cn(C)cn1`, the growth is 3.48% (active).

Consider `Cc1sc2nc(NCCc3c[nH]c4ccc(Cl)cc34)[nH]c(=O)c2c1C`, for which the growth was 26.5% (inactive).

Turning to `Clc1cccc(Nc2ncnc3ccc(-c4cnc5[nH]ccc5c4)cc23)c1`, the growth was 88.7% (inactive).

With `O=[N+]([O-])c1ccc(O)cc1Br`, the growth was 96.2% (inactive).

Regarding `O=C(c1nn(-c2ccccc2)c2c1CC(NCc1ccc(F)cc1)CC2)N1CCCCC1` (stereo not given), the growth is 95.3% (inactive).

As to `COc1ccc(C/C(C)=C(\c2ccc(Cl)cc2)c2ccc(OCCN3CCCCC3)cc2)cc1`, the growth was 93.3% (inactive).

Regarding `COc1ccc(C2=C(Nc3ccc(C(=O)Nc4ccccc4)cc3)C(=O)N(C)C2=O)cc1`, the growth is 99.9% (inactive).

Take `CS(=O)(=O)c1ccc(-c2cnn3ccc(-c4cccc(S(=O)(=O)C5CC5)c4)nc23)cc1`: the growth is 64.3% (inactive).

`COc1ccc(-c2cc(-c3ccc(Cl)cc3)c(C#N)c(=O)n2Cc2ccc(C(=O)Nc3ccccc3N)cc2)cc1`: the growth is 81.5% (inactive).

As for `COc1cc(OC)c(NC(=O)c2cc3ccccc3cc2O)cc1Cl`, the growth is 42.1% (inactive).

In the case of `CNc1nnc2n(-c3ccccc3)c(=O)c3cnn(-c4ccccc4)c3n12`, the growth was 79.1% (inactive).

In the case of `Cn1cc(-c2csc(-c3c[nH]c4ccccc34)n2)c2cnccc21`, the growth is -80.2% (active).

In the case of `COc1ccc2c(c1)N(CCO)C1=C(C(=O)OC1)C2c1cccc(F)c1` (stereo not given), the growth was -1.78% (active).

`CS(=O)(=O)Nc1cncc(-c2ccc3ncnc(Nc4cncc(Cl)c4)c3c2)c1`: the growth is 93.1% (inactive).

Regarding `COc1ccc(Nc2ncc(Br)c(NCCCNC(=O)C3CCCC3)n2)cc1`, the growth was 61.5% (inactive).

With `CC(=O)Oc1ccc(N2C(=O)C(Cl)=C(Nc3cccc(C(F)(F)F)c3)C2=O)cc1`, the growth was 105% (inactive).

As to `[O-]/[N+](=C\c1ccc(-n2cc(Cc3ccccc3Cc3cn(-c4ccc(/C=[N+](/[O-])c5ccccc5)cc4)nn3)nn2)cc1)c1ccccc1`, the growth is 101% (inactive).

For the compound `N#Cc1nc(-c2ccc(F)cc2)oc1S(=O)(=O)N1CCOCC1`, the growth was 54.2% (inactive).

`O=C(CSc1nc2ccc([N+](=O)[O-])cc2[nH]1)Nc1ccc([N+](=O)[O-])cc1`: the growth was 24.5% (inactive).

For `COc1cc(-c2cncn2-c2ccc(-c3nc4ccc(F)cc4s3)cc2)ccc1F`, the growth was 102% (inactive).

Turning to `O=C(COc1ccc(-c2nc3cc(Cl)c(Cl)cc3[nH]2)cc1)N=Nc1c(O)[nH]c2ccc(Cl)cc12`, the growth is 66.5% (inactive).

For `COc1cc2ncnc(Nc3ccc(F)c(Cl)c3)c2cc1OCC(=O)N1CCN(c2ccccc2)CC1`, the growth is 99.4% (inactive).

As to `O=C(Nc1cccc2ccccc12)NC1CC1`, the growth was 103% (inactive).

Take `CC(O)(c1ccccc1)C(c1ccccc1)C1CCCCN1` (stereo not given): the growth is 92.3% (inactive).

On to `Cc1cc(N2CCN(CC(=O)Nc3ccc4c(ccn4C)c3)CC2)nc(N2CCCCCC2)n1`, for which the growth is 98.7% (inactive).

Turning to `OCCn1cc(-c2nc(-c3c[nH]c4ncccc34)cs2)c2cc(F)ccc21`, the growth is 63.8% (inactive).

Consider `Cn1ccnc1C(=O)/C=C/c1ccc(C(=O)Nc2ccc(Cl)cc2)cc1`, for which the growth was 6.17% (active).

For the compound `Cc1c(O)cc(-c2cnc(Nc3ccccc3)s2)c(O)c1C`, the growth is 93.6% (inactive).

Take `Cc1cn(-c2cc(NC(=O)c3cncc(C#Cc4cnc(N)c5ncccc45)c3)cc(C(F)(F)F)c2)cn1`: the growth was 29.8% (inactive).

Regarding `CC(=O)Oc1ccc(/C(=C(\C)c2ccc(Cl)cc2)c2ccc(OCCN3CCCCC3)cc2)cc1`, the growth is -35.1% (active).

In the case of `O=C(N(c1ccccc1)c1ccccc1)n1cc(I)c2nc(Cl)nc(Cl)c21`, the growth is 57.4% (inactive).

Regarding `Cn1ccc(=O)c(C(=O)Nc2nsc3ccc([N+](=O)[O-])cc23)c1`, the growth is 46.6% (inactive).
